Data taken from PubChem BioAssay (NCATS).
Records with an inconclusive call do not appear. Calls of active or inactive are those of the source. Unless noted, calls come from the whole dose curve; as a rule, active = well fitted curve in the direction sought with a large enough effect; inconclusive = small, poorly fitted or top-dose-only effect, or another doubt; inactive = no such curve, though single readings can be large; an effect the other way counts as inactive or inconclusive.

Assays:
Furin (Homo sapiens) = Furin (Homo sapiens) (UniProt P09958); test: Furin counterscreen qHTS for Zika virus inhibitors (AID 1347149); note: nearly all actives have a fitted effect of over 70% in size; note: potency is the fitted concentration of half-maximal effect;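 for activity change, negative = inhibition: purified recombinant full-length human furin enzyme at 5 nM; fluorescence gain from furin cutting a BOC-RVRR-AMC peptide substrate over 15 min; top concentration of the series differs between compounds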
Method in brief: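 Counterscreen measures cleavage of 2 microM BOC-RVRR-AMC, below its ~15 microM Km, by 5 nM full-length human furin at pH 7.0 after a 15-min compound preincubation. Inhibition derives from the 15-min fluorescence increase at 37C.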

[1] = system: Zika virus NS2B-NS3 protease (linked construct); test: Confirmatory screen NINDS AMC qHTS for Zika virus inhibitors (AID 1347152); note: nearly all actives have a fitted effect of over 70% in size; note: potency is the fitted concentration of half-maximal effect;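 for activity change, negative = inhibition: AMC fluorescence gain from cleaved Bz-Nle-KRR-AMC substrate over 15 min; top concentration of the series differs between compounds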
Method in brief: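 Purified NS2B-NS3 protease with NS2B hydrophilic domain linked to NS3 protease domain by flexible linker, 1 nM final in 10 mM Tris-HCl pH 8.0, 0.01% Tween 20. Compounds preincubated 15 min, room temperature; Bz-Nle-KRR-AMC 10 microM (Km 18.3 µM); 15-min fluorescence change, 4-parameter Hill fit.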

[2] = system: Zika virus NS2B-NS3 protease (unlinked complex); test: Confirmatory screen GU AMC qHTS for Zika virus inhibitors (AID 1347153); note: nearly all actives have a fitted effect of over 70% in size;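 for Potency: enzyme at 25 nM with substrate at 10 µM below its Km of 18.3 µM; potency is the fitted concentration of half-maximal effect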
Method in brief: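 Fluorescence change (ex 340/em 450 nm) over 15 min, ~20% substrate conversion, normalized to no-inhibitor and no-enzyme controls, then Hill-fitted. Unlinked protease at 25 nM; AMC peptide 10 µM.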

[3] = system: Zika virus NS2B-NS3 protease (unlinked); test: Optimization of GU AMC qHTS for Zika virus inhibitors: Unlinked NS2B-NS3 protease assay (AID 1347151); note: nearly all actives have a fitted effect of over 80% in size
Method in brief: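 Noncovalent complex of NS2B hydrophilic domain and NS3 protease domain, 25 nM final, in 10 mM Tris-HCl pH 8.0, 0.01% Tween 20. AMC fluorescence change over 15 min at room temperature was fitted to a 4-parameter Hill equation.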

[4] = Vero cells viability qHTS for Zika virus inhibitors (AID 1347167)
Method in brief: (§1)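 To flag cytotoxic protease inhibitors, viability is measured by ATP-dependent luminescence (CellTiter Glo) after cells attached overnight receive compound for 24 to 48 hours in DMEM with 4% FBS.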

[5] = HepG2 cells viability qHTS for Zika virus inhibitors (AID 1347168)
Method in brief: as §1

[6] = Tertiary RLuc qRT-PCR qHTS assay for Zika virus inhibitors (AID 1347169); note: top concentration of the series differs between compounds; nearly all actives have a fitted effect of over 55% in size
Method in brief: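 Vero cells (1,000 per well) plated overnight at 37 degrees C, treated with compound in DMSO, then infected with recombinant ZIKV-RLuc (Cambodian) at MOI 1-2 for 48-72 hrs. Live-cell Renilla luciferase substrate added; luminescence read after 1-1.5 hrs.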

[7] = target: Glutathione peroxidase 1 (Homo sapiens) (UniProt P07203); test: Primary qHTS Assay for Inhibitors of Recombinant Selenoprotein Glutathione Peroxidase 1 (GPX1) (AID 1845191); note: nearly all actives have a fitted effect of over 65% in size
Method in brief: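 GPX1 10 nM, GR 100 nM, GSH 1 mM, NADPH 0.5 mM, CHP 0.5 mM (final). 30-min cpd preincubation, RT. Ex340/Em450 read t=0, t=15 min.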

[8] = target: Phospholipid hydroperoxide glutathione peroxidase GPX4 (Homo sapiens) (UniProt P36969); test: Primary qHTS Assay for Inhibitors of Recombinant Selenoprotein Glutathione Peroxidase 4 (GPX4) (AID 1845192); conditions: outcome: dose series up to 50 µM unless noted; note: nearly all actives have a fitted effect of over 65% in size
Method in brief: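 qHTS, GR-coupled: GPX4 200 nM + cpd 30 min RT → GSH 1 mM, NADPH 0.5 mM, GR 100 nM → CHP 0.5 mM start; fluor 340/450 at t0 and t15 min; no-enzyme wells as control.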

[9] = target: Glucocorticoid receptor (Homo sapiens) (UniProt P04150); test: GR-GFP Redistribution (AID 450;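 active = compounds whose dose series gives a full or clear partial fitted curve of increased nuclear translocation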; note: potency is the fitted concentration of half-maximal effect); conditions: U2OS GR-GFP nuclear translocation, laser cytometry, 2 h
[10] = target: Glucocorticoid receptor (Homo sapiens) (UniProt P04150); test: GR-EFC Redistribution (AID 451; calls by dose curve; note: potency is the fitted concentration of half-maximal effect); conditions: CHO-K1 GR-EFC translocation, beta-gal luminescence, 2 h
Method in brief: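 CHO-K1 cells stably expressing nuclear-localized β-gal enzyme acceptor and GR fused C-terminally to the enzyme donor fragment; ligand-driven nuclear translocation restores β-gal by complementation. Compounds titrated up to 46 uM final, 2 h at 37 °C; luminescence read.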

[11] = target: Mitogen-activated protein kinase 10 (Mus musculus) (UniProt Q61831); test: JNK3 AlphaScreen Assay (AID 530; active = well fitted curve in either direction with a large enough effect, not every such curve was filed as active;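 note: kinase came from lysate of stimulated human HepG2 cells; signal reports phosphorylation of biotinylated GST-cJun 1-79 at Ser73 with 10 µM ATP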)
Method in brief: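 Biotinylated GST-cJun(1-79) served as substrate for JNK3 in HepG2 lysates stimulated with IL-1beta and TNF-alpha. ATP was 10 uM final, pH 7.6. Ser73 phosphorylation was quantified by AlphaScreen (680 nm excitation).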

[12] = target: 3',5'-cyclic-AMP phosphodiesterase 4B (Homo sapiens) (UniProt Q07343); test: qHTS Assay for Inhibitors of PDE-IV (AID 607; active = well fitted activation curve with a large enough effect in the main read-out, with a control signal flat, not every such curve was filed as active)
Method in brief: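 The readout is membrane depolarisation from a cAMP-sensing CNG channel, detected with a potential dye at ex 535/em 590. Cells were HEK293-derived (endogenous PDE-IV) at 1000 cells/well, titrated up to 22.9 uM final.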

[13] = target: Ubiquitin carboxyl-terminal hydrolase 1 (Homo sapiens) (UniProt O94782); test: Inhibitors of USP1/UAF1: Pilot qHTS (AID 504865); note: potency is the fitted concentration of half-maximal effect; nearly all actives have a fitted effect of over 35% in size
Method in brief: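 USP1/UAF1 complex (1nM) preincubated with compound 15 min at room temperature, then Ub-Rho substrate (150nM final) added. Fluorescence read kinetically at 480/540 nm, 6 reads every 60 seconds. Buffer: 50mM HEPES pH 7.8, 0.5mM EDTA, 0.1 mg/ml BSA, 1mM TCEP, 0.01% Tween-20.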

[14] = target: DNA dC->dU-editing enzyme APOBEC-3G (Homo sapiens) (UniProt Q9HC16); test: qHTS for inhibitors of Vif-A3G interactions: Validation (AID 588379)
Method in brief: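 Yellow fluorescence (Ex 488, Em 500-530) of Vif-coexpressing HeLa A3G-eYFP cells, scanned by Acumen cytometer, reports blocked A3G degradation. Cells plated at 700/well overnight at 37 deg C before compound addition, then a further overnight compound incubation at 37 deg C.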

[15] = system: Zika virus NS2B-NS3 protease; test: Primary screen GU AMC qHTS for Zika virus inhibitors (AID 1347154); note: potency is the fitted concentration of half-maximal effect; nearly all actives have a fitted effect of over 70% in size
Method in brief: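 Unlinked Zika NS2B hydrophilic domain/NS3 protease domain noncovalent complex (25 nM final) in 10 mM Tris-HCl pH 8.0, 0.01% Tween 20, with AMC peptide substrate. Fluorescence (ex 340, em 450 nm) change over 15 min, room temperature; percent inhibition fitted to 4-parameter Hill equation.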

[16] = Confirmatory screen NINDS Rhodamine qHTS for Zika virus inhibitors (AID 1347161); note: potency is the fitted concentration of half-maximal effect; nearly all actives have a fitted effect of over 60% in size
Method in brief: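 qHTS dose-response: 25 nM linked protease, pH 8.0 Tris/Tween buffer, cpd titration, 15 min RT preinc, 1.5 microM Rhod110 peptide, 15 min reaction (~15% conversion), Ex480/Em540; 4-parameter Hill fit.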

[17] = target: Rap guanine nucleotide exchange factor 3 (Homo sapiens) (UniProt O95398); test: Confirmatory qHTS for antagonist of cAMP-regulated guanine nucleotide exchange factor 3 (EPAC1) (AID 1645880); note: potency is the fitted concentration of half-maximal effect; nearly all actives have a fitted effect of over 55% in size
Method in brief: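 Released BODIPY-GDP fluoresces less than Rap1-bound BODIPY-GDP; the signal is followed at 480/540 nm at 5-min intervals over 30 min, after 5 min at room temperature. Reactions contain 100 nM EPAC1, 250 nM RAP1B-BODIPY-GDP and 50 uM GDP; results are normalized to ATA and DMSO.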

[18] = target: Rap guanine nucleotide exchange factor 3 (Homo sapiens) (UniProt O95398); test: Confirmatory qHTS for agonist of cAMP-regulated guanine nucleotide exchange factor 3 (EPAC1) (AID 1645881);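 note: EPAC1 catalysed release of BODIPY-GDP from Rap1B seen as fluorescence loss; nearly all actives have a fitted effect of over 75% in size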
[19] = target: Rap guanine nucleotide exchange factor 4 (Homo sapiens) (UniProt Q8WZA2); test: Confirmatory qHTS for agonist of cAMP-regulated guanine nucleotide exchange factor 4 (EPAC2) (AID 1645884);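 note: nucleotide exchange releases bodipy-GDP from Rap1 and this lowers its fluorescence; nearly all actives have a fitted effect of over 65% in size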
[20] = target: Rap guanine nucleotide exchange factor 4 (Homo sapiens) (UniProt Q8WZA2); test: Confirmatory qHTS for antagonist of cAMP-regulated guanine nucleotide exchange factor 4 (EPAC2) (AID 1645885); note: potency is the fitted concentration of half-maximal effect; nearly all actives have a fitted effect of over 25% in size
[21] = target: Catechol O-methyltransferase (Homo sapiens) (UniProt P21964); test: Confirmatory Screen for Target Class Profiling of Small Molecule Inhibitors of Methyltransferases (AID 1745852; calls by dose curve; note: potency is the fitted concentration of half-maximal effect); conditions: MTase-Glo luminescence, SAH detection, recombinant enzyme; measured here: COMT max response; stronger effect = lower value
[22] = target: Guanidinoacetate N-methyltransferase (Homo sapiens) (UniProt Q14353); test: as above; conditions: activity change, negative = inhibition: at 57.3 µM (top of the series) unless noted
[23] = target: Nicotinamide N-methyltransferase (Homo sapiens) (UniProt P40261); test: as above; conditions: MTase-Glo luminescence, SAH detection, recombinant enzyme; measured here: NNMT max response; stronger effect = lower value
[24] = target: Phenylethanolamine N-methyltransferase (Homo sapiens) (UniProt P11086); test: as above; conditions: MTase-Glo luminescence, SAH detection, recombinant enzyme; measured here: PNMT max response; stronger effect = lower value

Sequence of Furin (Homo sapiens) (P09958 whole entry, looked up): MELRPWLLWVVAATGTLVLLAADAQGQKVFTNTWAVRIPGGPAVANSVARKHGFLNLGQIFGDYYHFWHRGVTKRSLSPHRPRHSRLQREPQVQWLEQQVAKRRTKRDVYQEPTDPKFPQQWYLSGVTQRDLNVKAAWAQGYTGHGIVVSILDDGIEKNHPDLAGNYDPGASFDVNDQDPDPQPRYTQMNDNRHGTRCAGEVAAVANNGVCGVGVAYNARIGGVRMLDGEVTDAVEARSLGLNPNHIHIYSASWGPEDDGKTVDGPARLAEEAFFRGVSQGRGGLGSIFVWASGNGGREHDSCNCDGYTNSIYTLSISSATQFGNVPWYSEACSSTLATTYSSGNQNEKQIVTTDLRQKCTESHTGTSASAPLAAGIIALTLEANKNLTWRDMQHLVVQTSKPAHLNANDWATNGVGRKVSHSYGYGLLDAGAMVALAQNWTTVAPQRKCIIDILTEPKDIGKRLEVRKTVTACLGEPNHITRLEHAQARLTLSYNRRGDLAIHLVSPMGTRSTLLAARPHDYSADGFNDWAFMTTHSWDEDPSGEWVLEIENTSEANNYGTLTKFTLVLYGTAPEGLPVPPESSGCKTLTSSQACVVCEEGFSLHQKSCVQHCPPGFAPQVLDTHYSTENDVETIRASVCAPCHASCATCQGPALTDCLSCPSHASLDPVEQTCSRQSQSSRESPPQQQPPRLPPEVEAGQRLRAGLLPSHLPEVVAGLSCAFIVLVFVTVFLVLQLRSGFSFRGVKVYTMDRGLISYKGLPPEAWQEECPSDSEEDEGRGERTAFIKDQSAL
Sequence of Rap guanine nucleotide exchange factor 4 (Homo sapiens) (Q8WZA2 whole entry, looked up): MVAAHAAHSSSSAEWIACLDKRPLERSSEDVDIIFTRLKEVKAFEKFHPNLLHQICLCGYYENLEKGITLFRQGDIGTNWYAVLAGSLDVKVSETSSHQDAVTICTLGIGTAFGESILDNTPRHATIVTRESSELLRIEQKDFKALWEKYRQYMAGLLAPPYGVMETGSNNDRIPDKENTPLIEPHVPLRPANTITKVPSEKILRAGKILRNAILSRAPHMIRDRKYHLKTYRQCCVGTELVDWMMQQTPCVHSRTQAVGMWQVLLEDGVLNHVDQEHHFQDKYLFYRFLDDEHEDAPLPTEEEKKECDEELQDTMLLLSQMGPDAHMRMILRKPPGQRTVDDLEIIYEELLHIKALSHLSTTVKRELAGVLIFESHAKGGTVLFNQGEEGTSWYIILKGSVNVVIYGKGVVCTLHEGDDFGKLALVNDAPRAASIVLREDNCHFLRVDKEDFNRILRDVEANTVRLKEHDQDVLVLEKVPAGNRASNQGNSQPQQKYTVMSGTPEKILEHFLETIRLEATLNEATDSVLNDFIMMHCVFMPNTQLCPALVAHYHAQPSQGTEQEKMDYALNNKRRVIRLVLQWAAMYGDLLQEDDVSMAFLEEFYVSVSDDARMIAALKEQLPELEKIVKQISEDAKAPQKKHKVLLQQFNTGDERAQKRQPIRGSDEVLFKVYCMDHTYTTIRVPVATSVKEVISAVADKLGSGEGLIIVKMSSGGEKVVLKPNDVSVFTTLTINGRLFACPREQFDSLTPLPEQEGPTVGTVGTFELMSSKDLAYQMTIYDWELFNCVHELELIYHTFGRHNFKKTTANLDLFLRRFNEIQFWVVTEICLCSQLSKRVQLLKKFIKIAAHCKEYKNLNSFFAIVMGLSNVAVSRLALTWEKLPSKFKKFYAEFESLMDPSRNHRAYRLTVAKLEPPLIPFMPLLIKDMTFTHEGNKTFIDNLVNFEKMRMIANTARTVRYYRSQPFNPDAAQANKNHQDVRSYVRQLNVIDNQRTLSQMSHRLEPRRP
Sequence of Glucocorticoid receptor (Homo sapiens) (P04150 whole entry, looked up, the tested form may be a part): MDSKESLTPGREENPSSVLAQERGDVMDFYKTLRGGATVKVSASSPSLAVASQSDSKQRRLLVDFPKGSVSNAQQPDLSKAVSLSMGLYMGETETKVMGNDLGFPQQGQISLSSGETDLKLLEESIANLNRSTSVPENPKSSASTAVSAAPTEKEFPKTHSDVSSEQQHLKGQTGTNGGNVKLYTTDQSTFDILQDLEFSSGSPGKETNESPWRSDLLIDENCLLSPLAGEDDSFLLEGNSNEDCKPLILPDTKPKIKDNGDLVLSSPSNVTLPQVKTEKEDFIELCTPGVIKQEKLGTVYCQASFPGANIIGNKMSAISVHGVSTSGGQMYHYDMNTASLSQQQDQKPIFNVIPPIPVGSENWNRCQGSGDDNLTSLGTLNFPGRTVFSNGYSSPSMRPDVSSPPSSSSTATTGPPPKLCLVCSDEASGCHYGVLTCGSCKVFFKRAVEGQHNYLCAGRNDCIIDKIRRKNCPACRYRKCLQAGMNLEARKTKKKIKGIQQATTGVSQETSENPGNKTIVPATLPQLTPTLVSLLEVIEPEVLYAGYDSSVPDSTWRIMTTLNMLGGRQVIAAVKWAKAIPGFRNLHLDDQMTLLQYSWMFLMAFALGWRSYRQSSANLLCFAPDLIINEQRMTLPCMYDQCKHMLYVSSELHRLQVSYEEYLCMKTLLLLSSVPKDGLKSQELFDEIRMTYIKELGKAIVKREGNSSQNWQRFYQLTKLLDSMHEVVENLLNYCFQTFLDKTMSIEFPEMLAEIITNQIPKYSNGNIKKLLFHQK
Sequence of Rap guanine nucleotide exchange factor 3 (Homo sapiens) (O95398 whole entry, looked up): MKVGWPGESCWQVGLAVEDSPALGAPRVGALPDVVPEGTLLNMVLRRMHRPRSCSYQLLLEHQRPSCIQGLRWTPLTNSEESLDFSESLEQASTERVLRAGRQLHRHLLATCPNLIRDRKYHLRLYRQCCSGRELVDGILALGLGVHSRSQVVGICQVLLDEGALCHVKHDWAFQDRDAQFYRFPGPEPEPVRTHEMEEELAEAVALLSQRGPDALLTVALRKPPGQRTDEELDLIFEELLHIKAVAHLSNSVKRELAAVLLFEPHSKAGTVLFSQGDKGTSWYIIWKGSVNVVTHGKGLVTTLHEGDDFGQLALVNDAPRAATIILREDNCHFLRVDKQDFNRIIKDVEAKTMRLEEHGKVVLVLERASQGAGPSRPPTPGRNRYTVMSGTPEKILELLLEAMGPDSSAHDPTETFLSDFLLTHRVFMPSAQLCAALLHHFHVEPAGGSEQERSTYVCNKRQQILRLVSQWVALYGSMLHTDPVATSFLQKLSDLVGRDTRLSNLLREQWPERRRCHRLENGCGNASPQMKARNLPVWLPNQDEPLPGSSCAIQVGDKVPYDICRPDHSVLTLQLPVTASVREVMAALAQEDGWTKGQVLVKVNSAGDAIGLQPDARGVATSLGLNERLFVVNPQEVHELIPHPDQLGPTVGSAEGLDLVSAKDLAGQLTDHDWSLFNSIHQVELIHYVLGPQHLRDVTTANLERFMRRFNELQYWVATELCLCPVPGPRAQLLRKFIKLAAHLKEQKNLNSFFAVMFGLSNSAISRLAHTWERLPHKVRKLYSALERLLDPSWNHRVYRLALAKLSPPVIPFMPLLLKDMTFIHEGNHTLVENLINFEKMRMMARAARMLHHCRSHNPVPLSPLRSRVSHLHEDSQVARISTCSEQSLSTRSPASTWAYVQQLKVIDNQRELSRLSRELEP
Sequence of DNA dC->dU-editing enzyme APOBEC-3G (Homo sapiens) (Q9HC16 whole entry, looked up): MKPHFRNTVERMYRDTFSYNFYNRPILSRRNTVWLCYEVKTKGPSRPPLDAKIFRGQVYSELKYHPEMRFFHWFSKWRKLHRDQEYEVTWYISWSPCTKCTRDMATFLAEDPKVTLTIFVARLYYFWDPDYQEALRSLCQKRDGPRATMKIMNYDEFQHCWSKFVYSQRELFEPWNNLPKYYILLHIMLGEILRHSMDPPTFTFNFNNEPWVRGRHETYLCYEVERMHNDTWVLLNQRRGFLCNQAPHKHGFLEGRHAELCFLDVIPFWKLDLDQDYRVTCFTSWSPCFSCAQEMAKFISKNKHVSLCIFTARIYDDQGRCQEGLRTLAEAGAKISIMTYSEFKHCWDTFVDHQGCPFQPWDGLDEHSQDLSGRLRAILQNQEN
Sequence of 3',5'-cyclic-AMP phosphodiesterase 4B (Homo sapiens) (Q07343 whole entry, looked up): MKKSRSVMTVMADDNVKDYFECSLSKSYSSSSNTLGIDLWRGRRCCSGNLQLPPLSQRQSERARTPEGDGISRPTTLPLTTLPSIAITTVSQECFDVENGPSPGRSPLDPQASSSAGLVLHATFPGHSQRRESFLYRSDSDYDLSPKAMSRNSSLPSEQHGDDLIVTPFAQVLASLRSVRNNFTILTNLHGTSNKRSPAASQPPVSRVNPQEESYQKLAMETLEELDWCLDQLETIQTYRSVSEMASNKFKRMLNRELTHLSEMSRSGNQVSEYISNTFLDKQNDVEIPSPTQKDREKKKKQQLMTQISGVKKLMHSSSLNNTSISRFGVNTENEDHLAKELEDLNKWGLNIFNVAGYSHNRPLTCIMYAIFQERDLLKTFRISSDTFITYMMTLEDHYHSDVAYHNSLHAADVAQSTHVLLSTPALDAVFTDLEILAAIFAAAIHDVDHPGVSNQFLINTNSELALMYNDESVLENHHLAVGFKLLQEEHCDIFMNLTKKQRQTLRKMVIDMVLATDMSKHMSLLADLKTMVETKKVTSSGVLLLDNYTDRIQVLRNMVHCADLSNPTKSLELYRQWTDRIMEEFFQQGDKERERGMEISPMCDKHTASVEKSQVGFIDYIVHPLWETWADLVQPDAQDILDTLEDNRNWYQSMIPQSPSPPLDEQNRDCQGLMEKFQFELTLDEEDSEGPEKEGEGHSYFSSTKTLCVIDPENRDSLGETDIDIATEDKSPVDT
Sequence of Glutathione peroxidase 1 (Homo sapiens) (P07203 whole entry, looked up): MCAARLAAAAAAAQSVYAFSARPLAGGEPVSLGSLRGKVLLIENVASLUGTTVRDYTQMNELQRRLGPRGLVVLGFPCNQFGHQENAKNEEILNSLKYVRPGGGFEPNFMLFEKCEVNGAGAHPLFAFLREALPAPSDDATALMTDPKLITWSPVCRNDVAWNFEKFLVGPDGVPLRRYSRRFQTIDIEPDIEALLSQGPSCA
Sequence of Phospholipid hydroperoxide glutathione peroxidase GPX4 (Homo sapiens) (P36969 whole entry, looked up): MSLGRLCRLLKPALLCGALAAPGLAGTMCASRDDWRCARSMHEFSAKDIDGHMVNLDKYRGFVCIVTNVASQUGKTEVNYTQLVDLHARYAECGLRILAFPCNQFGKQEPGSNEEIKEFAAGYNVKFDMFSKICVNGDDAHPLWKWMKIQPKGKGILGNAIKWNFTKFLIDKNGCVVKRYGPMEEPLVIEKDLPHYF

O=C(Nc1ccc(Oc2ccccc2)cc1)O[C@@H]1CO[C@H]2[C@@H]1OC[C@@H]2NS(=O)(=O)c1ccc(Cl)cc1
inactive: Potency (Furin (Homo sapiens)) | Potency [1] | Potency [2]

C[S+](CC[C@H](N)C(=O)O)C[C@H]1O[C@@H](n2cnc3c(N)ncnc32)[C@H](O)[C@H]1O (stereo partly drawn)
inactive: Potency (Furin (Homo sapiens)) | Potency [3] | Potency [4] | Potency [5] | Potency [6] | Potency [7] | Potency [8]

CS(=O)(=O)c1ccc(Nc2ccc3c(c2)OCO3)c([N+](=O)[O-])c1
inactive: Potency (Furin (Homo sapiens)) | Potency [1] | Potency [2] | Potency [6]

CC1(COc2ccc(C[C@H]3SC(=O)NC3=O)cc2)CCCCC1
inactive: Potency [9] > 46 µM | Potency [10] > 46 µM | Potency [11] | Potency [12] | Potency [14] | Potency (Furin (Homo sapiens)) | Potency [4] | Potency [5] | outcome [18] | outcome [19]
active: Potency [13] 79.4 µM | Potency [1] 19.2 µM | Potency [2] 21.5 µM | Potency [15] 11.9 µM | Potency [16] 4.4 µM | Potency [17] 55.9 µM | Potency [20] 49.4 µM

Nc1ncnc2c1ncn2[C@@H]1O[C@H](C[C@@H](N)CC[C@H](N)C(=O)O)[C@@H](O)[C@H]1O
active: Potency [22] 21.7 µM
-86.5%: activity [24]
-74.5%: activity [23]
inactive: Potency (Furin (Homo sapiens)) | Potency [3] | Potency [4] | Potency [5] | Potency [6]
-81.8%: activity [21]

CC(C)(C)c1ccc(NC(=O)O[C@@H]2CO[C@H]3[C@@H]2OC[C@@H]3Nc2nccc(-c3ccc(-c4ccccc4)cc3)n2)cc1
active: Potency (Furin (Homo sapiens)) 62.2 µM
inactive: Potency [1] | Potency [2]
